In the library only some 4.5% were active in any assay of this set; here they are far more common.
Efflux pump mplx = blocks antifungal efflux pumps in multiplex yeast assay. S. cerevisiae Candida pump triplex, Nile Red efflux. inhibition, % at 10 µM. 330,000 tested, 0.44% active. AID 485275;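 active = plate passing quality check with inhibition over a set limit, or well fluorescence over plate mean plus 4 SD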;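 also: Nile Red retained in pooled yeast measured as flow cytometry median fluorescence; higher means more Nile Red kept so more efflux inhibition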
Rtt109 HAT inh = C. albicans Rtt109 histone acetyltransferase inhibition. Q5AAJ8. purified Rtt109/Vps75, ThioGlo CoA-SH fluorescence, 4 h. inhibition, % at 34.9 µM. 330,000 tested, 0.16% active;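 active = inhibition of at least 50% in every replicate; inconclusive = best replicate reaches 50% inhibition but some replicates fall short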
Rce1 inhib = inhibitors of yeast Ras-converting enzyme | Q03530 | yeast membranes, quenched prenylated peptide cleavage fluorescence | calls only | 290,000 tested, 0.27% active | AID 2563;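 active = fall in fluorescence gain of 50% or more versus controls, with final raw signal at or below 3038400; inconclusive = same 50% fall but final raw signal above 3038400; inactive = fall in fluorescence gain under 50%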
Target sequence (Q03530 whole entry, looked up): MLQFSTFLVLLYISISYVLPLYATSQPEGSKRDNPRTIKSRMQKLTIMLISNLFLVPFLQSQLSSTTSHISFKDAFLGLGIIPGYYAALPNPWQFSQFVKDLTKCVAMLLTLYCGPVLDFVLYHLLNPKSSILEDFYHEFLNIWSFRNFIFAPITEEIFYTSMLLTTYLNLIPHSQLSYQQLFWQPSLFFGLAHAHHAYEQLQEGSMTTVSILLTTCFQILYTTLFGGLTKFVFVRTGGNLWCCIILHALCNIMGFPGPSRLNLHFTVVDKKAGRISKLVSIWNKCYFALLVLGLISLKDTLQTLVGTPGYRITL
GRK2 aptamer HTS = inhibitors of human GRK2 displacing RNA aptamer | AID 488847 | 330,000 tested, 0.59% active | P25098 | inhibition of aptamer binding, % at 10 µM | bead flow cytometry, FAM-aptamer displacement from GRK2;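 active = inhibition of aptamer binding above 40%, roughly 3 SD of noise, on plates passing a quality check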;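 also: median bead fluorescence of bound FAM aptamer so fluorescent compounds give negative values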
HDAC3 inh = blocks human histone deacetylase 3 | recombinant HDAC3, fluorogenic peptide/trypsin coupled, fluorescence | 320,000 tested, 0.15% active | inhibition, % at 8.3 µM; in the data active = inhibition above about 26%, passing the limit was not always enough; inconclusive = no clear call, values can overlap the other calls
ALR H2O2 inh = human ALR oxidase inhibition via reduced H2O2; AID 485317; 290,000 tested, 3.8% active; inhibition, % (test concentration not listed); purified ALR, DTT oxidation, H2O2 HRP-luminol luminescence; P55789;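 active = mean replicate inhibition above about 79%, with every replicate also reaching it, limit read from the data; inconclusive = only one of the two criteria met; inactive = mean below limit and not every replicate reaching it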
Target sequence (P55789 whole entry, looked up): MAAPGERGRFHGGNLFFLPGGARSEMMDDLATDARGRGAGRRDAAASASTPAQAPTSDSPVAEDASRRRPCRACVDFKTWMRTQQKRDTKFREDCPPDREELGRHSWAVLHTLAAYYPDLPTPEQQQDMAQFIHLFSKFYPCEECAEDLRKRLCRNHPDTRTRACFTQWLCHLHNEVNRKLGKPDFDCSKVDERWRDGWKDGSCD
GRK2 CP1 = human GRK2 inhibition confirmation, cherry pick 1. shares compounds with GRK2 aptamer HTS. bead-bound GRK2, FAM-aptamer displacement, flow cytometry. aptamer displacement, % at 10 µM. 2,000 tested, 4% active. AID 504451;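 active = aptamer displacement above 40%, near three times the noise of non-fluorescent compounds, on plates passing quality checks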;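 also: negative values mostly reflect intrinsic compound fluorescence rather than true enhancement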
Aptamer quench 1 = counter-screen for GRK2 aptamer inhibitors: fluorescent aptamer quenchers | fluorescence change (kMESF span), kMESF (test concentration not listed) | Fluorescent RNA aptamer beads, quenching, flow cytometry; active compounds read high | 110 tested, under 10 active | shares compounds with GRK2 aptamer HTS;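 active = compounds whose bead fluorescence drops by more than 37 kMESF across the dose range, marking them as dye quenchers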
FAM quench CP1 = quenches fluorescent RNA aptamer, GRK2 hit artifact; Carboxyfluorescein RNA aptamer on beads, flow cytometry quenching; active compounds read low; AID 504580; shares compounds with GRK2 aptamer HTS; fluorescence response (% of DMSO), % at 10 µM; 2,000 tested, under 10 active;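 active = compounds that quench the bead-bound fluorescent RNA probe, cutting fluorescence to under half of the solvent control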;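 also: counterscreen run without GRK2 so only probe quenching by compound is measured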
GRK2 confirm 2 = human GRK2 inhibition confirmation, cherry pick 2; 360 tested, under 10 active; shares compounds with GRK2 aptamer HTS; bead-bound GRK2, FAM-aptamer displacement, flow cytometry; inhibition of aptamer binding, % at 10 µM;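 active = inhibition of aptamer binding above 40%, about triple the noise seen with nonglowing compounds, on plates passing quality control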;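 also: negative values mostly come from compounds that fluoresce themselves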
FAM quench SP = counter-screen for GRK2 binding hits: quenchers of fluorescent RNA aptamer | shares compounds with GRK2 aptamer HTS | carboxyfluorescein RNA aptamer beads, flow cytometry quenching; active compounds read low | 360 tested, under 10 active | fluorescence response vs DMSO, % at 10 µM;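 active = response vs DMSO under 50%, meaning signal dropped by over half, treated as fluorescence quencher; inconclusive = no clear call, values can overlap the other calls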;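 also: labelled aptamer on streptavidin beads without GRK2 as a quench counter-screen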
Each line names hits and unclear results; the compound was inactive in the other large screens (follow-up assays come after a bar, where shown).

CC1CC(C)CN(S(=O)(=O)c2ccc(C(=O)N3CCN(c4ccccc4)CC3)cc2)C1 (centres undefined)	none | GRK2 CP1 inactive | FAM quench CP1 inactive
CCc1nn2c(N3CCOCC3)cc(C)nc2c1-c1ccccc1	none (no result: ALR H2O2 inh) | GRK2 CP1 inactive | FAM quench CP1 inactive
CC(C)(C)C(=O)Nc1ccc(C(=O)COC(=O)c2ccccn2)cc1	none (no result: Rce1 inhib)
O=C(O)c1cccc(CN2C(=O)SC(Nc3ccccc3)C2=O)c1 (centres undefined)	none
CCCCCCSc1ccc([C@@H]2[C@H]3C(=O)N(C)C(=O)[C@H]3[C@]3(C(=O)OC)CCCCN23)cc1OC	none (no result: Rce1 inhib)
COc1cccc(C=O)c1OCCN1C(=O)c2ccccc2C1=O	none
Cc1nc2cc(C(=O)N3CCc4ccccc43)ccc2n1-c1ccc(F)c(F)c1	GRK2 aptamer HTS 93 | GRK2 confirm 2 inactive | FAM quench SP inactive
COc1ccccc1CNC(=O)c1cccc(N(C)C)c1	none
CCN=C1SC(CC(=O)NCc2ccccc2)C(=O)N1CC (centres undefined)	none
Cc1ccc2sc(C)[n+](CCO)c2c1	Rtt109 HAT inh 104, GRK2 aptamer HTS 100 | GRK2 CP1 inactive | FAM quench CP1 inactive
CCOC(=O)c1c(NC(=O)CSc2nc3ccccc3o2)sc(C(C)=O)c1C	GRK2 aptamer HTS 51 | GRK2 CP1 inactive | FAM quench CP1 inactive
COc1ccc(NC(=O)CSc2cn[nH]n2)c(OC)c1	none
CC1CC(C)CN(C(=O)c2ccc(S(=O)(=O)N3CCCC3)cc2)C1 (centres undefined)	none
C=CCOc1ccccc1/C=N/n1nnnc1N	none
COc1cccc(CNCc2cccc(OC)c2O)c1O	none (no result: Efflux pump mplx, Rce1 inhib, GRK2 aptamer HTS, HDAC3 inh, ALR H2O2 inh)
O=C(NCc1cccnc1)c1cccc(NC(=O)c2ccco2)c1	none | GRK2 CP1 inactive | FAM quench CP1 inactive
O=C1Nc2cc(C(F)(F)F)ccc2N2CCCCC12 (centres undefined)	GRK2 aptamer HTS 52 (no result: ALR H2O2 inh) | GRK2 confirm 2 inactive | FAM quench SP inactive
COc1ccc2nc(/C=N/NC(=O)[C@@H]3CCCN3C(=O)OC(C)(C)C)ccc2c1	none (no result: ALR H2O2 inh)
COc1ccccc1CN1C[C@@H]2C[C@@H](c3[nH]c4c(C)cccc4c3C)N3CCC[C@@]23C1=O	none
O=C(COC(=O)C1CC1)Nc1ccc(Cl)cn1	Rtt109 HAT inh inconclusive, GRK2 aptamer HTS 53 (no result: Rce1 inhib) | GRK2 CP1 inactive | FAM quench CP1 inactive
CCOc1ccc(S(=O)(=O)N(CC)CC)cc1NC(=O)CSCc1c(C)noc1C	none
COc1ccc(CCNC(=O)C2(C)CCC(=O)N2Cc2ccc(C)cc2)cc1OC (centres undefined)	none | GRK2 CP1 inactive | FAM quench CP1 inactive
Cc1ccc(NC(=O)CCn2c(=O)[nH]c3ccsc3c2=O)cc1F	GRK2 aptamer HTS 71 | GRK2 CP1 inactive | FAM quench CP1 inactive
CSCC[C@H](NC(=O)Cc1c(C)c2c(cc(C)c3c(C)coc32)oc1=O)C(=O)O	GRK2 aptamer HTS 97 | GRK2 CP1 inactive | FAM quench CP1 inactive
CCCOC1CCCN(C(=O)c2cc(COc3ccc(F)c(F)c3)on2)C1 (centres undefined)	none
COc1ccc(Br)cc1C(=O)Nc1ccc(NC(=O)c2ccco2)cc1	none
Cc1cc(C)cc(NC(=O)CSc2nc(=O)n(CCN3CCOCC3)c3c2CCCC3)c1	none
O=C(O)CNS(=O)(=O)c1ccc(C2CCCCC2)cc1	none
CC(C)Cn1c(N)c(C(=O)CSc2ccccc2)c(=O)n(C)c1=O	GRK2 aptamer HTS 47 | GRK2 CP1 inactive | FAM quench CP1 inactive
CC1CCC(NC(=O)CSc2nnc(-c3cccnc3)o2)CC1 (centres undefined)	none (no result: Rce1 inhib)
COc1cccc(CN(Cc2cccnc2)S(=O)(=O)c2ccc(-n3cnnn3)c(C)c2)c1	none | GRK2 CP1 inactive | FAM quench CP1 inactive
COC(=O)c1ccsc1NC(=O)CCS(=O)(=O)c1ccc(Cl)cc1	none | GRK2 confirm 2 inactive | FAM quench SP inactive
CCN(CC(=O)Nc1ccccc1OC)Cc1csc(CC(=O)Nc2ccc(C)cc2)n1	none (no result: Rce1 inhib)
O=c1[nH]c(/C=C/c2ccc(Br)cc2)nc2ccccc12	none
Cc1ccc(NC(=O)COC(=O)C2(CC(=O)NC(C)(C)C)CCCC2)cc1C	none (no result: Rce1 inhib) | GRK2 CP1 inactive | FAM quench CP1 inactive
C/C=C(\C)C(=O)NCCN1C2=NC[C@@H](C)N2C[C@H]1Cc1ccc(O)cc1	GRK2 aptamer HTS 68 | GRK2 CP1 inactive | FAM quench CP1 inactive
COc1cccc(NC(=O)CN2C(=O)COc3ccc(S(=O)(=O)N4CCC(C)CC4)cc32)c1	none
CC(=O)C[C@H]1c2cc(C(F)(F)F)ccc2S(=O)(=O)N1C1CCCC1	GRK2 aptamer HTS 46 | GRK2 CP1 inactive | FAM quench CP1 inactive
O=C(Nc1ccccc1C(=O)N1CCOCC1)c1ccc(Br)cc1	GRK2 aptamer HTS 100 | GRK2 confirm 2 inactive | FAM quench SP inactive
O=C(CCS(=O)(=O)c1ccc(Br)s1)N1CCc2ccccc21	none | GRK2 CP1 inactive | Aptamer quench 1 inactive | FAM quench CP1 inactive
COc1ccccc1CNC(=O)N1CCN(c2ccccc2C)CC1	none
Cc1cc(C)cc(NC(=O)c2cccc(NC(=O)c3ccco3)c2)c1	none | GRK2 CP1 inactive | FAM quench CP1 inactive
Cc1cc(C)nc(SCc2cc(=O)c(OC(=O)c3ccco3)co2)n1	none
O=C1NCC(Nc2ccc(Br)cc2)C(=O)N1 (centres undefined)	none (no result: Efflux pump mplx, Rce1 inhib, GRK2 aptamer HTS, HDAC3 inh, ALR H2O2 inh)
O=C1C2C(c3cccc(/C=C/c4ccccc4)c3)CC=CC2C(c2ccc3ccccc3c2)N1Cc1ccccc1 (centres undefined)	none | GRK2 CP1 inactive | FAM quench CP1 inactive
CNC(=O)COC(=O)/C=C/c1nc2ccccc2s1	none (no result: ALR H2O2 inh)
Cc1cccc2c(C(=O)n3cccn3)cc(-c3ccccc3Cl)nc12	none | GRK2 CP1 inactive | FAM quench CP1 inactive
COc1cc(C(=O)NCCCN2CCCC2=O)cc(OC)c1OC	GRK2 aptamer HTS 94 | GRK2 CP1 inactive | FAM quench CP1 inactive
COc1ccccc1CN(C)C(=O)C1COc2ccccc2O1 (centres undefined)	ALR H2O2 inh 100 | GRK2 CP1 inactive | FAM quench CP1 inactive
COc1ccc(OC)c(NC(=O)CS(=O)(=O)Cc2nc(-c3ccccc3C)oc2C)c1	none

Assay outcomes as filed in PubChem.
